{"source": "the supplement of paper PMC3334620", "note": "In all, about 33,000 sequences were measured (“E-score (-0.5 to 0.5)”: median about -0.011, highest 2% from about 0.28 on). The sample as a whole holds a higher share of the highest values than the screen did.", "data": [{"molecular_target": "T1, Gcr1 (UniProt P07261)", "T1 sequence": "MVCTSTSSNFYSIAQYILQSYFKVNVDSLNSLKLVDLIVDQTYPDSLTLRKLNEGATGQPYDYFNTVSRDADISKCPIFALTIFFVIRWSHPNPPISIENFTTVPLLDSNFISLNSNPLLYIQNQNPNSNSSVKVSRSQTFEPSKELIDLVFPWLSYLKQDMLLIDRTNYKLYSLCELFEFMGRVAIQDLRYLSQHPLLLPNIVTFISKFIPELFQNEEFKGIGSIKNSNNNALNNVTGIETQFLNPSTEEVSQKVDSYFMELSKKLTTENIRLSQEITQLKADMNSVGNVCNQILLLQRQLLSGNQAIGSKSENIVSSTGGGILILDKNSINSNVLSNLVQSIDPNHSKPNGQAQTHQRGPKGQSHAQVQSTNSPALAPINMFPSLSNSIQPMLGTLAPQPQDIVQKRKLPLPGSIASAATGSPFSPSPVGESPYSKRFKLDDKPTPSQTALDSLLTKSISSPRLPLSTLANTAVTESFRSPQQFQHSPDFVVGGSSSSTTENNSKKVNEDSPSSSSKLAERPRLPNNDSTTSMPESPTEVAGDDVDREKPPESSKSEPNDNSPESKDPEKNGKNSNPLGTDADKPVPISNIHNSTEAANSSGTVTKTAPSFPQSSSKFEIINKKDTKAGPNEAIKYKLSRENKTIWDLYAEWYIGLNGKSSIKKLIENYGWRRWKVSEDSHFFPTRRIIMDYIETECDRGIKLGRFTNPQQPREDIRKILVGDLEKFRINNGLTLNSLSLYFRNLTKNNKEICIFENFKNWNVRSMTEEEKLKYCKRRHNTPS", "assay": "PBM E-score (8-mer binding enrichment) (E-score (-0.5 to 0.5)); higher = stronger / more preferred TF binding", "conditions": "protein concentration: 100 nM; construct: GST-full length", "method_in_brief": "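Using PURExpress in vitro transcription/translation, GST-tagged yeast transcription factors were made in full-length or DNA-binding-domain form. These were applied at about 100-200 nM to double-stranded universal all-10-mer Agilent arrays, and bound protein was detected with fluorescent anti-GST. Scans were normalised with masliner before the Universal PBM Analysis Suite assigned E-scores to ungapped eight-base words pooled with their reverse complements.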", "values": [{"sequence": "CGCTTTCC", "PBM E-score": -0.0681}, {"sequence": "TCCACTCA", "PBM E-score": 0.189}, {"sequence": "AGTGGCAC", "PBM E-score": 0.15}, {"sequence": "CTGGTCAA", "PBM E-score": 0.0775}, {"sequence": "ATGGATGG", "PBM E-score": -0.034}, {"sequence": "GTCAGGTA", "PBM E-score": 0.091}, {"sequence": "AAAGCCAA", "PBM E-score": 0.0021}, {"sequence": "ACCACTCA", "PBM E-score": -0.067}, {"sequence": "AGGCTGCA", "PBM E-score": -0.0233}, {"sequence": "CTAAAGAC", "PBM E-score": -0.0627}, {"sequence": "ACTGGAAA", "PBM E-score": 0.0867}, {"sequence": "CCGGCGTC", "PBM E-score": 0.402}, {"sequence": "CAAGCTTC", "PBM E-score": 0.232}, {"sequence": "ATGAAATG", "PBM E-score": 0.104}, {"sequence": "CGCATCGA", "PBM E-score": 0.0887}, {"sequence": "CGACTGTC", "PBM E-score": -0.252}, {"sequence": "CCGACCCA", "PBM E-score": -0.0324}, {"sequence": "CAGCAACG", "PBM E-score": 0.0545}, {"sequence": "GTCCAGAA", "PBM E-score": 0.0699}, {"sequence": "ATAGGTCG", "PBM E-score": 0.0752}, {"sequence": "TCTCAAAA", "PBM E-score": 0.137}, {"sequence": "CTAGCTTC", "PBM E-score": 0.316}, {"sequence": "AGGCTGGA", "PBM E-score": -0.133}, {"sequence": "AGTGCTTC", "PBM E-score": -0.0411}, {"sequence": "ACTTCGTA", "PBM E-score": 0.0106}, {"sequence": "TATACGCA", "PBM E-score": 0.285}, {"sequence": "GCTCGCGA", "PBM E-score": 0.0716}, {"sequence": "CAACAGGA", "PBM E-score": 0.226}, {"sequence": "GCTACTCC", "PBM E-score": 0.0342}, {"sequence": "GCCACTGA", "PBM E-score": 0.237}, {"sequence": "CGATCCAC", "PBM E-score": -0.153}, {"sequence": "CACCACTG", "PBM E-score": 0.167}, {"sequence": "GCGAGCGC", "PBM E-score": -0.0888}, {"sequence": "CTAGACCC", "PBM E-score": -0.0797}, {"sequence": "TAAAGGAA", "PBM E-score": 0.314}, {"sequence": "CAAGCAGC", "PBM E-score": 0.324}, {"sequence": "TCGGGGCA", "PBM E-score": 0.161}, {"sequence": "ACTCAATA", "PBM E-score": 0.156}, {"sequence": "AAGAAGAC", "PBM E-score": 0.0399}, {"sequence": "CTGATAAG", "PBM E-score": 0.0222}, {"sequence": "AGAGTGGG", "PBM E-score": 0.177}, {"sequence": "GAAGAGCA", "PBM E-score": -0.0362}, {"sequence": "AAGGATGC", "PBM E-score": 0.313}, {"sequence": "AAGGAATA", "PBM E-score": -0.159}, {"sequence": "GGGCCTAC", "PBM E-score": -0.25}, {"sequence": "ACTCCTTA", "PBM E-score": 0.0309}, {"sequence": "AATGCCCG", "PBM E-score": -0.207}, {"sequence": "ATGTACAC", "PBM E-score": 0.00539}, {"sequence": "AGCTTCCA", "PBM E-score": 0.458}, {"sequence": "AGAGGAAC", "PBM E-score": 0.177}, {"sequence": "ACGTGTAT", "PBM E-score": 0.0211}, {"sequence": "CTTCCAGA", "PBM E-score": 0.341}, {"sequence": "AAAAGTGG", "PBM E-score": 0.381}, {"sequence": "GGTATTCA", "PBM E-score": 0.0919}, {"sequence": "CTTCCAAG", "PBM E-score": -0.132}, {"sequence": "CAGGAACC", "PBM E-score": 0.32}, {"sequence": "CAAGAGAA", "PBM E-score": 0.0254}, {"sequence": "AGGCCCCG", "PBM E-score": 0.0239}, {"sequence": "TGGATCAA", "PBM E-score": -0.0326}, {"sequence": "AACCTAAA", "PBM E-score": 0.294}, {"sequence": "AACTACTA", "PBM E-score": 0.288}, {"sequence": "GGCTATGA", "PBM E-score": -0.188}, {"sequence": "ACACGTGG", "PBM E-score": 0.0635}, {"sequence": "AATACAGA", "PBM E-score": -0.0124}, {"sequence": "CAGCGCCA", "PBM E-score": 0.0174}, {"sequence": "AGGCCGCC", "PBM E-score": 0.292}, {"sequence": "CCGCAGCC", "PBM E-score": 0.223}, {"sequence": "AGAAGAAG", "PBM E-score": 0.437}, {"sequence": "AGGGTCGG", "PBM E-score": -0.133}, {"sequence": "GGTTCCCA", "PBM E-score": 0.327}, {"sequence": "GGATTCAC", "PBM E-score": 0.159}, {"sequence": "CTTCCAGC", "PBM E-score": 0.123}, {"sequence": "CCTGGTCG", "PBM E-score": -0.127}, {"sequence": "CTCCAGAA", "PBM E-score": 0.0346}, {"sequence": "AGTTCCTA", "PBM E-score": 0.116}, {"sequence": "CCGTCTAA", "PBM E-score": 0.0045}, {"sequence": "CAACTTCC", "PBM E-score": 0.321}, {"sequence": "GAGGGCGC", "PBM E-score": 0.114}, {"sequence": "GACCACTA", "PBM E-score": 0.179}, {"sequence": "AGAAGCCC", "PBM E-score": 0.386}, {"sequence": "AATTAGGG", "PBM E-score": -0.012}, {"sequence": "CCCCACAA", "PBM E-score": 0.305}, {"sequence": "AGGTATCG", "PBM E-score": 0.019}, {"sequence": "CACTGGAG", "PBM E-score": -0.0119}, {"sequence": "ACCTATCC", "PBM E-score": 0.0168}, {"sequence": "CCTGCTCA", "PBM E-score": -0.0926}]}]}
